# What was measured:
# Assay in all cases: SPOT peptide array binding signal intensity (averaged, normalized) (arbitrary units (background-subtracted, floor 0; scale differs between SH3 domains)); higher = stronger binding of the SH3 domain to the peptide
# SpBzz1-D2 = target: SpBzz1-D2
# Method: (§1)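 GST-tagged SH3 domains from S. cerevisiae (Sc), A. gossypii (Ag), C. albicans (Ca) and S. pombe (Sp) were incubated at 10 ug/ml overnight at 4 C on cellulose SPOT membranes carrying 292 synthetic 15-mer peptides mined from the S. cerevisiae proteome (cysteines replaced by serines). Binding was detected with anti-GST antibody, HRP secondary and chemiluminescence, quantified with Genespotter, and reported as normalized spot intensities averaged over biological replicates.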
# SpCyk3 = target: SpCyk3
# Method: as §1
# SpHof1 = target: SpHof1
# Method: as §1
# SpHof1-2 = target: SpHof1-2
# Method: as §1
# SpHof1-3 = target: SpHof1-3
# Method: as §1
# SpHse1 = target: SpHse1
# Method: as §1
# SpLsb1 = target: SpLsb1
# Method: as §1
# SpLsb4 = target: SpLsb4
# Method: as §1
# SpMyo1 = target: SpMyo1
# Method: as §1
# SpNbp2 = target: SpNbp2
# Method: as §1
# SpPex13 = target: SpPex13
# Method: as §1
# SpRvs167 = target: SpRvs167
# Method: as §1
# SpSla1-D1-D2 = target: SpSla1-D1-D2
# Method: as §1
# SpSla1-D3 = target: SpSla1-D3
# Method: as §1
# AgAbp1 = target: AgAbp1
# Method: as §1
# AgBbc1 = target: AgBbc1
# Method: as §1
# AgBem1-D1 = target: AgBem1-D1
# Method: as §1
# AgBzz1-D1 = target: AgBzz1-D1
# Method: as §1
# AgBzz1-D2 = target: AgBzz1-D2
# Method: as §1
# AgCyk3 = target: AgCyk3
# Method: as §1
# AgFus1 = target: AgFus1
# Method: as §1
# AgHof1 = target: AgHof1
# Method: as §1
# AgHse1 = target: AgHse1
# Method: as §1
# AgLsb1 = target: AgLsb1
# Method: as §1
# AgLsb4 = target: AgLsb4
# Method: as §1
# AgMyo5 = target: AgMyo5
# Method: as §1
# AgNbp2 = target: AgNbp2
# Method: as §1
# AgRvs167 = target: AgRvs167
# Method: as §1
# AgSho1 = target: AgSho1
# Method: as §1
# AgSla1-D1-D2 = target: AgSla1-D1-D2
# Method: as §1
# AgSla1-D3 = target: AgSla1-D3
# Method: as §1
# CaAbp1-D1 = target: CaAbp1-D1
# Method: as §1
# CaAbp1-D2 = target: CaAbp1-D2
# Method: as §1
# CaBbc1 = target: CaBbc1
# Method: as §1
# CaBem1-D1 = target: CaBem1-D1
# Method: as §1
# CaBzz1-D1 = target: CaBzz1-D1
# Method: as §1
# CaBzz1-D2 = target: CaBzz1-D2
# Method: as §1
# CaCyk3 = target: CaCyk3
# Method: as §1
# CaFus1 = target: CaFus1
# Method: as §1
# CaHof1 = target: CaHof1
# Method: as §1
# CaHse1 = target: CaHse1
# Method: as §1
# CaLsb1 = target: CaLsb1
# Method: as §1
# CaLsb4 = target: CaLsb4
# Method: as §1
# CaMyo5 = target: CaMyo5
# Method: as §1
# CaNbp2 = target: CaNbp2
# Method: as §1
# CaRvs167 = target: CaRvs167
# Method: as §1
# CaRvs167-3 = target: CaRvs167-3
# Method: as §1
# CaSho1 = target: CaSho1
# Method: as §1
# CaSla1-D1-D2 = target: CaSla1-D1-D2
# Method: as §1
# CaSla1-D3 = target: CaSla1-D3
# Method: as §1
# ScAbp1 = target: ScAbp1
# Method: as §1
# ScBbc1 = target: ScBbc1
# Method: as §1
# ScBem1-D1 = target: ScBem1-D1
# Method: as §1
# ScBzz1-D1 = target: ScBzz1-D1
# Method: as §1
# ScBzz1-D2 = target: ScBzz1-D2
# Method: as §1
# ScCyk3 = target: ScCyk3
# Method: as §1
# ScFus1 = target: ScFus1
# Method: as §1
# ScHof1 = target: ScHof1
# Method: as §1
# ScHse1 = target: ScHse1
# Method: as §1
# ScLsb1 = target: ScLsb1
# Method: as §1
# ScLsb2 = target: ScLsb2
# Method: as §1
# ScLsb3 = target: ScLsb3
# Method: as §1
# ScLsb4 = target: ScLsb4
# Method: as §1
# ScMyo3 = target: ScMyo3
# Method: as §1
# ScMyo5 = target: ScMyo5
# Method: as §1
# ScNbp2 = target: ScNbp2
# Method: as §1
# ScPex13 = target: ScPex13
# Method: as §1
# ScRvs167 = target: ScRvs167
# Method: as §1
# ScSho1 = target: ScSho1
# Method: as §1
# ScSla1-D1-D2 = target: ScSla1-D1-D2
# Method: as §1
# ScSla1-D3 = target: ScSla1-D3
# Method: as §1
# SpAbp1-D1 = target: SpAbp1-D1
# Method: as §1
# SpBbc1 = target: SpBbc1
# Method: as §1
# SpBzz1-D1 = target: SpBzz1-D1
# Method: as §1
binder,measurement,setting,value
TKIRRRPQQPLTDFT,SPOT peptide array binding signal intensity,SpBzz1-D2,≤ 0
same,SPOT peptide array binding signal intensity,SpCyk3,1.5
same,SPOT peptide array binding signal intensity,SpHof1,65.5
same,SPOT peptide array binding signal intensity,SpHof1-2,5.5
same,SPOT peptide array binding signal intensity,SpHof1-3,164
same,SPOT peptide array binding signal intensity,SpHse1,93
same,SPOT peptide array binding signal intensity,SpLsb1,5
same,SPOT peptide array binding signal intensity,SpLsb4,104
same,SPOT peptide array binding signal intensity,SpMyo1,8
same,SPOT peptide array binding signal intensity,SpNbp2,10.5
same,SPOT peptide array binding signal intensity,SpPex13,1
same,SPOT peptide array binding signal intensity,SpRvs167,11.8
same,SPOT peptide array binding signal intensity,SpSla1-D1-D2,1
same,SPOT peptide array binding signal intensity,SpSla1-D3,≤ 0
KFIPSRPAPKPPSSA,SPOT peptide array binding signal intensity,AgAbp1,1640
same,SPOT peptide array binding signal intensity,AgBbc1,1210
same,SPOT peptide array binding signal intensity,AgBem1-D1,98
same,SPOT peptide array binding signal intensity,AgBzz1-D1,70
same,SPOT peptide array binding signal intensity,AgBzz1-D2,69.5
same,SPOT peptide array binding signal intensity,AgCyk3,≤ 0
same,SPOT peptide array binding signal intensity,AgFus1,≤ 0
same,SPOT peptide array binding signal intensity,AgHof1,26.2
same,SPOT peptide array binding signal intensity,AgHse1,37
same,SPOT peptide array binding signal intensity,AgLsb1,674
same,SPOT peptide array binding signal intensity,AgLsb4,30.5
same,SPOT peptide array binding signal intensity,AgMyo5,1380
same,SPOT peptide array binding signal intensity,AgNbp2,11400
same,SPOT peptide array binding signal intensity,AgRvs167,5.5
same,SPOT peptide array binding signal intensity,AgSho1,≤ 0
same,SPOT peptide array binding signal intensity,AgSla1-D1-D2,51
same,SPOT peptide array binding signal intensity,AgSla1-D3,1
same,SPOT peptide array binding signal intensity,CaAbp1-D1,1850
same,SPOT peptide array binding signal intensity,CaAbp1-D2,1020
same,SPOT peptide array binding signal intensity,CaBbc1,1910
same,SPOT peptide array binding signal intensity,CaBem1-D1,1550
same,SPOT peptide array binding signal intensity,CaBzz1-D1,1780
same,SPOT peptide array binding signal intensity,CaBzz1-D2,1310
same,SPOT peptide array binding signal intensity,CaCyk3,46
same,SPOT peptide array binding signal intensity,CaFus1,75
same,SPOT peptide array binding signal intensity,CaHof1,≤ 0
same,SPOT peptide array binding signal intensity,CaHse1,2.25
same,SPOT peptide array binding signal intensity,CaLsb1,≤ 0
same,SPOT peptide array binding signal intensity,CaLsb4,190
same,SPOT peptide array binding signal intensity,CaMyo5,24
same,SPOT peptide array binding signal intensity,CaNbp2,6170
same,SPOT peptide array binding signal intensity,CaRvs167,51
same,SPOT peptide array binding signal intensity,CaRvs167-3,2
same,SPOT peptide array binding signal intensity,CaSho1,≤ 0
same,SPOT peptide array binding signal intensity,CaSla1-D1-D2,1010
same,SPOT peptide array binding signal intensity,CaSla1-D3,65.5
same,SPOT peptide array binding signal intensity,ScAbp1,323
same,SPOT peptide array binding signal intensity,ScBbc1,716
same,SPOT peptide array binding signal intensity,ScBem1-D1,≤ 0
same,SPOT peptide array binding signal intensity,ScBzz1-D1,87
same,SPOT peptide array binding signal intensity,ScBzz1-D2,8
same,SPOT peptide array binding signal intensity,ScCyk3,1
same,SPOT peptide array binding signal intensity,ScFus1,0.5
same,SPOT peptide array binding signal intensity,ScHof1,1
same,SPOT peptide array binding signal intensity,ScHse1,≤ 0
same,SPOT peptide array binding signal intensity,ScLsb1,51.8
same,SPOT peptide array binding signal intensity,ScLsb2,288
same,SPOT peptide array binding signal intensity,ScLsb3,982
same,SPOT peptide array binding signal intensity,ScLsb4,13
same,SPOT peptide array binding signal intensity,ScMyo3,2740
same,SPOT peptide array binding signal intensity,ScMyo5,1420
same,SPOT peptide array binding signal intensity,ScNbp2,8490
same,SPOT peptide array binding signal intensity,ScPex13,2800
same,SPOT peptide array binding signal intensity,ScRvs167,396
same,SPOT peptide array binding signal intensity,ScSho1,18
same,SPOT peptide array binding signal intensity,ScSla1-D1-D2,1290
same,SPOT peptide array binding signal intensity,ScSla1-D3,769
same,SPOT peptide array binding signal intensity,SpAbp1-D1,602
same,SPOT peptide array binding signal intensity,SpBbc1,110
same,SPOT peptide array binding signal intensity,SpBzz1-D1,1050
same,SPOT peptide array binding signal intensity,SpBzz1-D2,32.8
same,SPOT peptide array binding signal intensity,SpCyk3,≤ 0
same,SPOT peptide array binding signal intensity,SpHof1,9.75
same,SPOT peptide array binding signal intensity,SpHof1-2,9.25
same,SPOT peptide array binding signal intensity,SpHof1-3,144
same,SPOT peptide array binding signal intensity,SpHse1,140
same,SPOT peptide array binding signal intensity,SpLsb1,62
same,SPOT peptide array binding signal intensity,SpLsb4,865
same,SPOT peptide array binding signal intensity,SpMyo1,3260
same,SPOT peptide array binding signal intensity,SpNbp2,1060
same,SPOT peptide array binding signal intensity,SpPex13,90
same,SPOT peptide array binding signal intensity,SpRvs167,319
same,SPOT peptide array binding signal intensity,SpSla1-D1-D2,≤ 0
same,SPOT peptide array binding signal intensity,SpSla1-D3,≤ 0
LKRITSPPLPPRADS,SPOT peptide array binding signal intensity,AgAbp1,20.5
same,SPOT peptide array binding signal intensity,AgBbc1,427
same,SPOT peptide array binding signal intensity,AgBem1-D1,59
same,SPOT peptide array binding signal intensity,AgBzz1-D1,87.5
same,SPOT peptide array binding signal intensity,AgBzz1-D2,82
same,SPOT peptide array binding signal intensity,AgCyk3,1
same,SPOT peptide array binding signal intensity,AgFus1,2
same,SPOT peptide array binding signal intensity,AgHof1,678
same,SPOT peptide array binding signal intensity,AgHse1,49
same,SPOT peptide array binding signal intensity,AgLsb1,1010
same,SPOT peptide array binding signal intensity,AgLsb4,5100
same,SPOT peptide array binding signal intensity,AgMyo5,3.25
same,SPOT peptide array binding signal intensity,AgNbp2,22
same,SPOT peptide array binding signal intensity,AgRvs167,1890
same,SPOT peptide array binding signal intensity,AgSho1,4
same,SPOT peptide array binding signal intensity,AgSla1-D1-D2,≤ 0
same,SPOT peptide array binding signal intensity,AgSla1-D3,4.75
same,SPOT peptide array binding signal intensity,CaAbp1-D1,134
same,SPOT peptide array binding signal intensity,CaAbp1-D2,96
same,SPOT peptide array binding signal intensity,CaBbc1,1010
same,SPOT peptide array binding signal intensity,CaBem1-D1,24.5
same,SPOT peptide array binding signal intensity,CaBzz1-D1,1940
same,SPOT peptide array binding signal intensity,CaBzz1-D2,423
same,SPOT peptide array binding signal intensity,CaCyk3,25.5
same,SPOT peptide array binding signal intensity,CaFus1,99.5
same,SPOT peptide array binding signal intensity,CaHof1,4.25
same,SPOT peptide array binding signal intensity,CaHse1,124
same,SPOT peptide array binding signal intensity,CaLsb1,1.5
same,SPOT peptide array binding signal intensity,CaLsb4,6040
same,SPOT peptide array binding signal intensity,CaMyo5,2.5
